This is a sample that favours compounds with a hit; in the whole collection about 1.8% have one here.
ABCB6 inh 2 – inhibitors of human ABC transporter ABCB6; fluorescence ratio to DMSO, % at 10 µM; K562-ABCB6 porphyrin accumulation, flow cytometry, 1 h; hits give low values; 0.19% of 360,000 active; Q9NP58;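 active = fluorescence ratio to DMSO below 75%, the collection mean minus 3 SD; inconclusive = too few cells collected in the well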;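 note: signal is porphyrin accumulated inside mitochondria; 100% equals median channel fluorescence of DMSO control wells; lower ratio means ABCB6 inhibition with less porphyrin fluorescence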
Target sequence (Q9NP58 whole entry, looked up): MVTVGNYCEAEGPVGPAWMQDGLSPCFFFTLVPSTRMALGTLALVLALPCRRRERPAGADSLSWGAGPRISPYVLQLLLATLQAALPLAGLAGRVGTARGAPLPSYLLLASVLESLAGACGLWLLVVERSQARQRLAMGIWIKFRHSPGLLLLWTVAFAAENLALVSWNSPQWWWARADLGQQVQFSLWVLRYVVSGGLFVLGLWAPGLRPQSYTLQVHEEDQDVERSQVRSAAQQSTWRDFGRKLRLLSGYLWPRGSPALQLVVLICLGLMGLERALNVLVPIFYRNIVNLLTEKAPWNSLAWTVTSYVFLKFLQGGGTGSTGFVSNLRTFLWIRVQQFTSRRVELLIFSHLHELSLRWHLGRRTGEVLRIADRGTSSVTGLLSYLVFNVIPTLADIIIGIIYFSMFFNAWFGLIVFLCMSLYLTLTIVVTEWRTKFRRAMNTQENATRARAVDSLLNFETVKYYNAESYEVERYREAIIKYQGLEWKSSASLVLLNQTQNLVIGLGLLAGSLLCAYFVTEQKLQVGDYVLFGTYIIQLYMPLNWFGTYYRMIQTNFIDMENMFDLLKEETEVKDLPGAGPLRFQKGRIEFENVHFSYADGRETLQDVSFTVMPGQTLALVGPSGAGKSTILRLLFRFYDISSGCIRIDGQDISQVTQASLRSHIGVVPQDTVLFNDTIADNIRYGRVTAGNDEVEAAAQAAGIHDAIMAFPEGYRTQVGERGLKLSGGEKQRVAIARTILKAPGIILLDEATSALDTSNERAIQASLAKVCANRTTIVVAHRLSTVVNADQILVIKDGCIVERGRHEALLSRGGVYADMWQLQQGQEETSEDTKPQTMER
Myeloid diff MLP – compounds promoting myeloid differentiation | ER-HoxA9 myeloid progenitors, lysozyme-GFP differentiation, flow cytometry | calls only at 10 µM | 1% of 360,000 active | AID 624256;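 active = normalized GFP-positive differentiation at or above the plate's own cutoff, the solvent-only control mean plus 3 SD; inconclusive = no clear call, values can overlap the other calls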;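 note: cells exposed to compound for four days before flow analysis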
Exocytosis inh – blocks lytic granule exocytosis; TALL-104 LAMP-1 surface exposure, flow cytometry; cells stimulated with thapsigargin and PMA; inhibition, % at 10 µM; 0.66% of 360,000 active; AID 651702;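 active = inhibition above about 55%, limit read from the data; inconclusive = no clear call, values can overlap the other calls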
Granule exo CP1 – blocks lytic granule exocytosis. shares compounds with Exocytosis inh. TALL-104 cells, LAMP-1 externalization, flow cytometry; stimulated with PMA plus thapsigargin. inhibition, % at 10 µM. 11% of 1,500 active; in the data active = inhibition above about 60%;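 note: 0% = stimulated vehicle wells and 100% = unstimulated wells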
* marks the source's active call; other numbers are inactive results; i = inactive; ? = inconclusive; / = no result shown; + = active, no number.

SMILES	ABCB6 inh 2	Myeloid diff MLP	Exocytosis inh	Granule exo CP1
CC(C)CC(C(=O)NCC1CCCO1)N(C(=O)Cn1nnc(-c2ccc(F)cc2)n1)c1cccc(C(F)(F)F)c1 (stereo unspecified)	91.0	i	5.9	/
CCN(CC(=O)Nc1ccccc1C(F)(F)F)C(=O)c1ccccc1OCc1ccc(F)cc1	99.0	i	-0.8	/
CN1CCN(NC(=O)c2cc(-c3ccccn3)nc3ccccc23)CC1	95.0	i	4.1	/
NC(Cc1ccc(Cl)cc1)c1csc(Nc2ccc(C(=O)c3ccccc3)cc2)n1 (stereo unspecified)	97.0	i	58.2*	10.0
COC(=O)c1ccc(CNC(=O)C(NC(=O)c2ccco2)C(C)C)cc1 (stereo unspecified)	97.0	i	7.1	/
COc1ccc(OCC(=O)OCC(=O)c2ccc(OC)c(F)c2)cc1	96.0	i	-1.9	/
CCOC(=O)C1=CN(Cc2ccco2)S(=O)(=O)NC1c1ccc(F)c(Cl)c1 (stereo unspecified)	103.0	i	-2.6	/
Cc1nn(C(C)C(=O)NCCCN(Cc2ccccc2)C(C)C)c(=O)c2c1sc1ccccc12 (stereo unspecified)	99.0	i	1.4	/
COc1ccccc1CNC(=O)COC(=O)c1ccccc1-c1ccccc1	94.0	i	10.6	/
CCOC(=O)c1sc(Nc2ccc(Br)cc2)nc1C	96.0	i	3.9	/
CC1(C(=O)NS(=O)(=O)c2ccc3c(c2)CCO3)CCN1C(=O)CCc1ccc(Cl)cc1Cl (stereo unspecified)	81.0	i	-5.7	/
COc1ccc(Cc2nnc(NC(=O)Nc3ccc(C)cc3)s2)cc1OC	99.0	i	65.1*	-14.1
O=C(CN1C(=O)c2ccccc2C1=O)Nc1ccccc1	105.0	i	-5.7	/
O=c1[nH]c2cc(Cl)cc([N+](=O)[O-])c2c2ccc(Cl)cc12	99.0	i	-3.3	/
C[C@H]1CN([C@@H](C)CO)C(=O)CCCn2nncc2CO[C@@H]1CN(C)S(=O)(=O)c1cn(C)cn1	105.0	i	2.6	/
CN(c1ccccc1)S(=O)(=O)c1ccc2ccccc2c1	103.0	i	65.3*	-3.7
C[C@@H]1CN([C@@H](C)CO)S(=O)(=O)c2ccc(Br)cc2O[C@H]1CN(C)C(=O)Nc1ccc(C(F)(F)F)cc1	100.0	i	0.0	/
CCOC(=O)C1CCN(S(=O)(=O)c2ccc(Cl)cc2)CC1	98.0	i	-4.9	/
CCC(C(=O)NCCc1ccc(C)cc1)n1nc(C)c2c(C)n(-c3ccccc3)nc2c1=O (stereo unspecified)	99.0	?	85.7*	-3.5
COc1ccccc1CNC(=O)COC(=O)c1cc2ccccc2o1	100.0	i	0.5	/
O=C(NC1CCCC1)C1C(c2ccc(C(F)(F)F)cc2)=Nc2ccccc2N1C(=O)c1cc2ccccc2[nH]1 (stereo unspecified)	/	i	69.8*	-14.7
CCOC(=O)C1=C(C)N=c2s/c(=C/c3ccc(OCC(=O)O)cc3)c(=O)n2C1c1ccc(SC)cc1 (stereo unspecified)	99.0	i	1.7	/
Cc1cccc(OCC(O)CNC(=O)c2ccccc2C(=O)O)c1 (stereo unspecified)	93.0	i	-2.2	/
Cn1nnnc1Sc1ncnc2scc(-c3ccccc3Cl)c12	98.0	i	-1.3	/
CCCCN(CC)C(=O)CSc1nc2n[nH]c(C)c2c(=N)n1-c1cccc(C)c1	100.0	i	62.5*	-9.8
SMILES	ABCB6 inh 2	Myeloid diff MLP	Exocytosis inh	Granule exo CP1
COc1ccc(CN(C)CC2CCCN(CCc3ccccc3C)C2)cc1O (stereo unspecified)	100.0	i	52.6	/
c1ccc(-c2ccccc2OCCCN2CCOCC2)cc1	103.0	i	21.4	/
CN(C)S(=O)(=O)c1ccc(NC(=O)COc2cccc3c2OC(C)(C)C3)cc1	96.0	i	-2.7	/
Cn1nnc2cc(C(=O)Nc3ccccc3F)ccc21	96.0	i	-7.6	/
CCCc1ccc(S(=O)(=O)N(C)S(=O)(=O)c2ccc(F)cc2)cc1	95.0	/	69.8*	-12.7
Cc1ccc(S(=O)(=O)N2CCCCC2)cc1NC(=O)COC(=O)c1cccc(O)c1	100.0	i	-2.6	/
CCOC(=O)C1(Cc2ccccc2)CCN(Cc2ccc(C)s2)CC1	94.0	i	63.6*	-4.5
O=C(CSc1nnc(COc2ccc(Cl)cc2)o1)N(c1ccccc1)C1CCS(=O)(=O)C1 (stereo unspecified)	114.0	i	4.9	/
CC(C)(C)C(=O)NC(=O)Nc1ccccc1C(F)(F)F	98.0	i	109.4*	-8.7
COc1ccccc1-c1cc(C(F)(F)F)nc(S(=O)(=O)CCCC(=O)NCc2ccc(F)cc2)n1	102.0	/	75.1*	5.1
CCCn1c(C(O)c2cccc(OC)c2)nc2ccccc21 (stereo unspecified)	99.0	i	73.2*	-12.8
Cc1ccc2nc(-c3ccc(NC(=O)Cc4cccs4)cc3)[nH]c2c1	102.0	i	68.0*	-12.4
COC(=O)c1cccc(CC2(C)C(=O)Nc3ccc(OC(F)(F)F)cc32)c1 (stereo unspecified)	94.0	i	-8.0	/
COCC(O)Cn1ccnc1[N+](=O)[O-] (stereo unspecified)	98.0	i	1.8	/
CCCCN(CCO)c1ncnc2sc(-c3ccccc3)cc12	99.0	i	91.8*	-10.4
COc1ccc(CNc2ncc(-c3ccc(Cl)cc3)n2C)c(OC)c1OC	103.0	i	9.0	/
O=[N+]([O-])c1ccc(N=NN(CCO)CCO)cc1	96.0	i	-2.4	/
COc1ccc(C2CC(=O)C(C=NCCO)=C(O)C2)cc1 (stereo unspecified)	97.0	i	0.7	/
Cc1ccc(-n2sc3ccccc3c2=O)cc1	87.0	i	74.2*	33.0
COC(=O)c1ccccc1NC(=O)COc1ccc(S(=O)(=O)NC(C)C)cc1	104.0	i	24.0	/
COc1ccc(/C=C2\SC(=S)N(CCC(=O)Nc3ccccc3C(=O)O)C2=O)cc1	96.0	i	-16.8	/
Cc1ccccc1OCCOC(=O)c1cc(S(=O)(=O)N2CCCCC2)ccc1N1CCOCC1	95.0	i	1.4	/
O=C(Nc1ccc(-c2noc(COc3ccccc3Cl)n2)cc1)c1ccco1	99.0	+	-7.5	/
CCN(CC)CCCN(C(=O)c1cccc(C)c1)c1nc(-c2ccc(OC)cc2)cs1	99.0	i	41.6	/
Cc1cn2c(=O)c(C(=O)NCc3ccc4c(c3)OCO4)cnc2s1	98.0	i	58.7*	-10.3
SMILES	ABCB6 inh 2	Myeloid diff MLP	Exocytosis inh	Granule exo CP1
COc1cc(-c2coc3c(C(=O)NCc4ccc(OC)c(OC)c4)cccc23)ccc1O	89.0	?	66.1*	91.6*
Cc1cccc(Oc2sc(C(=O)c3ccccc3)c(N)c2C#N)c1C	91.0	i	65.6*	5.3
COc1ccc(OC)c(NS(=O)(=O)c2cccc3cccnc23)c1	100.0	i	-1.6	/
COc1ccc(N2CCOCC2)c(NC(=O)c2cc3ccccc3o2)c1	104.0	i	74.9*	-12.9
O=C1CC2(CCCC2)Oc2ccccc21	96.0	i	14.2	/
CC(NC(=O)c1c(N)[nH]c(C(=O)c2ccccc2)c1-c1ccccc1Br)c1cccc2ccccc12 (stereo unspecified)	96.0	i	11.9	/
CC(=O)Nc1cccc(/C(C)=N/NC(=O)c2cccc(S(=O)(=O)N3CCCC3)c2)c1	72.0*	i	-2.8	/
Cc1ccc(/C=N/NC(=O)c2ccc(N(C)S(=O)(=O)c3ccccc3)cc2)cc1	97.0	i	-16.8	/
